# Assay results reported in PubChem BioAssay (NCATS).
# Experiments:
# [1] = qHTS profiling of the MIPE4 collection as inhibitors of Plasmodium falciparum (3D7) proliferation (AID 743344);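 also: scaled between DMSO vehicle wells and 0.29 µM artemisinin as full inhibition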; details: P. falciparum 3D7 in erythrocytes, SYBR Green DNA fluorescence, 72 h; at 28.5 µM
# In short: (§1)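 Parasite DNA was quantified by SYBR Green I fluorescence (ex 485, em 535 nm) after overnight lysis in saponin/Triton buffer at room temperature. Cultures at 0.3% parasitemia and 2.5% hematocrit were first exposed to compound for 72 h at 37 C; signals were normalised to artemisinin (0.29 uM) and vehicle wells.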
# [2] = qHTS profiling of the MIPE4 collection as inhibitors of Plasmodium falciparum (DD2) proliferation (Rep 2) (AID 743346); details: P. falciparum Dd2 in erythrocytes, SYBR Green DNA, 72 h; at 28.5 µM
# In short: as §1
# [3] = qHTS profiling of the MIPE4 collection as inhibitors of Plasmodium falciparum (HB3) proliferation (AID 743347);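 also: plate controls were DMSO vehicle wells for no effect and artemisinin wells for full effect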; details: P. falciparum HB3 in erythrocytes, SYBR Green DNA, 72 h; at 28.5 µM
# In short: as §1
# [4] = qHTS profiling of the MIPE4 collection as inhibitors of Plasmodium falciparum (DD2) proliferation (AID 743345); details: P. falciparum Dd2 in erythrocytes, SYBR Green DNA, 72 h; at 28.5 µM unless noted
# In short: as §1
SMILES,"parasite growth, % of DMSO control [1] [%]","parasite growth, % of control (lower = inhibition) [2] [%]","growth, % of control [3] [%]","parasite growth remaining, % of DMSO control (lower = more inhibition) [4] [%]"
CN[C@@H]1Cc2cccc3[nH]c(=O)n(c23)C1,92.4,82.7,85.5,–
CC(C)[C@]12O[C@@H]1[C@@H]1O[C@]13[C@]1(O[C@H]1C[C@@H]1C4=C(CC[C@@]13C)C(=O)OC4)[C@H]2O,56.9,49.4,44.2,–
C1=C2CCCN[C@H]2[C@@H]2C[C@H]1[C@@H]1CCCCN1C2,71.7,69.3,94.5,–
CC(=Cc1csc(C)n1)[C@@H]1C[C@H]2O[C@@H]2CCC[C@H](C)[C@@H](O)[C@@H](C)C(=O)C(C)(C)[C@@H](O)CC(=O)O1,14.6,36.4,12.9,–
C[C@]12Cc3cn[nH]c3C[C@@H]1CC[C@@H]1[C@H]2CC[C@@]2(C)[C@H]1CC[C@]2(C)O,52.2,54.3,47.2,–
CC(C)(O)C=CC(=O)[C@](C)(O)[C@H]1[C@H](O)C[C@]2(C)[C@@H]3CC=C4[C@@H](C=C(O)C(=O)C4(C)C)[C@]3(C)C(=O)C[C@@]12C,5.63,21.6,7.62,–
C#C[C@]1(O)C=C[C@@H]2[C@@H]3CCC4=CC(=O)CC[C@@H]4[C@H]3CC[C@@]21CC,10.4,26.2,41.2,59.4
CC(C)N[C@@H]1CCn2c(=O)[nH]c3cccc(c32)[C@@H]1O,93.3,118,101,–
